Experimental data from PubChem BioAssay (NCI).
This is part of a sample that, as a whole, favours compounds with a hit. Of some 79,000 tested, about 15% had one in any assay. Activity calls are given as the source filed them. Rule as the data show it: active = growth inhibition above about 70%; inactive = the rest.

Experiment: NCI Yeast Anticancer Drug Screen. Data for the wt1 strain (AID 149);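 also: 0% = growth of vehicle-treated wt1 cultures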
Conditions: S. cerevisiae wt1 strain (SPY 50644) growth inhibition; at 11.0 µM; hits give high values
Procedure, shortened: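 wt1 yeast, compound-treated; % growth inhibition vs vehicle control.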

| Compound | growth inhibition |
| --- | --- |
| Cc1cccc2c(C(O)CBr)cc(-c3ccc(Cl)cc3)nc12 (configuration not stated) | 98% (active) |
| CN(C)C[C@H]1CC[C@@H](CN(C)C)C1=O | 25% (inactive) |
| CC1=C(SCCO)C(=O)c2ccccc2C1=O | -2% (inactive) |
| COC(=O)CCNc1c2ccccc2nc2cccc([N+](=O)[O-])c12 | 96% (active) |
| CC(/C=C/c1ccc2c(c1)OCO2)[N+](=O)[O-] (configuration not stated) | 99% (active) |
| COC(=O)C1=C(C)NC(C)=C(C(=O)OCCCN2CCC(c3ccccc3)(c3ccccc3)CC2)C1c1cccc([N+](=O)[O-])c1 (configuration not stated) | 69% (inactive) |
| CCOC(=O)c1cnc2c(C(F)(F)F)cccc2c1N=[N+]=[N-] | 1% (inactive) |
| O=[N+]([O-])c1cc2no[n+]([O-])c2cc1N1CCCCC1 | 99% (active) |
| COC(=O)c1ccc(NCC2=CC(=O)C=CC2=O)cc1O | 68% (inactive) |
| CCCCCCCCNC(=O)C1=C(C)NC(C)=C(C(=O)NCCCCCCCC)C1 | 1% (inactive) |
| S=C(Nc1ccc(Cl)c(Cl)c1)SCc1ccc2c(c1)OCO2 | 100% (active) |
| O=S(=O)(CCCl)c1ccccc1Cl | 33% (inactive) |
| Nc1ccccc1CC(O)C(=O)O (configuration not stated) | 13% (inactive) |
| CN(C)c1ccc(Sc2ccc3nc(N)nc(N)c3c2)cc1 | 10% (inactive) |
| CC(C)C1=CCC2C(=C1)CCC1C(C)(C(=O)O)CCCC21C (configuration not stated) (tested in a mixture with another compound) | 12% (inactive) |
| Cc1ccc(S(=O)(=O)Oc2cc(Cl)c(Cl)cc2Cl)cc1 | -7% (inactive) |
| CSC(=S)Nc1cc(C)ccn1 | 17% (inactive) |
